Laboratory results reported in PubChem BioAssay AID2242 (National Center for Advancing Translational Sciences (NCATS), 2010).
Out of some 200,000 compounds screened, about 720 (0.36%) were called active. Inconclusive results (about 8%) are left out. Calls come from the whole dose curve; as a rule, active = well fitted activation curve with a large enough effect; inconclusive = small, poorly fitted or top-dose-only effect, or effect the other way, or another doubt; inactive = flat fitted curve, though single readings scatter. The list shows a part of the results.

target: Lysosomal alpha-glucosidase (Homo sapiens) (UniProt P10253); assay: qHTS Assay for Activators of Human alpha-Glucosidase as a Potential Chaperone Treatment of Pompe Disease; conditions: purified enzyme, 4-MU-alpha-glucoside fluorescence, 20 min; series mostly up to 76.9 µM; note: nearly all actives have a fitted effect of over 80% in size
Method in brief: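 Compounds titrated up to 77 uM against 4 nM enzyme and 400 uM methylumbelliferyl substrate at room temperature, 20 min, pH 5.0. Basic stop, then 4-methylumbelliferone fluorescence (365/440 nm) normalized to no-enzyme and enzyme controls; Hill-equation AC50.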
Potency is the fitted concentration of half-maximal effect.

Potency, active:
COCCCn1c(=NC(=O)c2ccccc2)c(C#N)cc2c(=O)n3cccc(C)c3nc21 39.8 µM
COCCCn1c(=NC(=O)c2ccncc2)c(C#N)cc2c(=O)n3cccc(C)c3nc21 35.5 µM
Cc1cccn2c(=O)c3cc(C#N)c(=NC(=O)c4ccncc4)n(CCCOC(C)C)c3nc12 35.5 µM
CCC12OC(=N)C(C#N)(C1C)C(C#N)(C#N)C(c1ccccc1)O2 (stereo not drawn) 39.8 µM
CCC1OC2(C)OC(=N)C1(C#N)C(C#N)(C#N)C2c1ccccc1 (stereo not drawn) 35.5 µM
CC(=O)Nc1ccc(S(=O)(=O)C(C#N)c2nc3ccccc3nc2NCCO)cc1 (stereo not drawn) 35.5 µM
CC(=O)Nc1ccc(S(=O)(=O)C(C#N)c2nc3ccccc3nc2NCCCO)cc1 (stereo not drawn) 31.6 µM
Cc1ccc(S(=O)(=O)NC(C(=O)Oc2ccc3ccc(=O)oc3c2)c2ccccc2)cc1 (stereo not drawn) 35.5 µM
Cc1ccc(S(=O)(=O)NC(C(=O)Oc2ccc3c(C)c(Cl)c(=O)oc3c2)c2ccccc2)cc1 (stereo not drawn) 28.2 µM
Cc1ccc(S(=O)(=O)NC(C(=O)Oc2cc3oc(=O)cc(C)c3cc2Cl)C(C)C)cc1 (stereo not drawn) 31.6 µM
O=C(Oc1ccc2ccc(=O)oc2c1)C1CCCCC1 35.5 µM
CC(NC(=O)OC(C)(C)C)C(=O)Oc1ccc2ccc(=O)oc2c1 (stereo not drawn) 31.6 µM
CC(C)(C)OC(=O)NCCC(=O)Oc1ccc2ccc(=O)oc2c1 35.5 µM
Cc1c(CCC(=O)O)c(=O)oc2cc(O)ccc12 35.5 µM
CCOC(=O)CCc1c(C)c2ccc(O)cc2oc1=O 35.5 µM
Cc1cccc(C(=O)N=c2c(C#N)cc3c(=O)n4cccc(C)c4nc3n2Cc2ccco2)c1 35.5 µM
Cc1ccccc1C(=O)N=c1c(C#N)cc2c(=O)n3cccc(C)c3nc2n1Cc1ccco1 35.5 µM
Fc1ccc(N2N=C(c3cccs3)CC2c2ccco2)c(F)c1 (stereo not drawn) 31.6 µM
Clc1ccc(N2N=C(c3cccs3)CC2c2ccco2)cc1 (stereo not drawn) 35.5 µM
O=c1oc2ccccc2c2c1SC(C(F)(F)F)C2 (stereo not drawn) 31.6 µM
O=S(=O)(O)c1ccc(N2N=C(c3ccccc3)CC2c2ccccc2)cc1 (stereo not drawn) 35.5 µM
COc1ccc(C2CC(c3ccccc3)=NN2c2ccc(Cl)c(C(=O)O)c2)cc1 (stereo not drawn) 28.2 µM
NS(=O)(=O)c1ccc(N2N=C(c3ccc(Br)cc3)CC2c2ccc(F)cc2)cc1 (stereo not drawn) 31.6 µM
NS(=O)(=O)c1ccc(N2N=C(c3ccccc3)CC2c2ccccc2)cc1 (stereo not drawn) 31.6 µM
COc1ccc(C2CC(c3ccccc3)=NN2c2ccc(S(N)(=O)=O)cc2)cc1OC (stereo not drawn) 31.6 µM
NS(=O)(=O)c1ccc(N2N=C(c3ccccc3)CC2c2cccc(F)c2)cc1 (stereo not drawn) 35.5 µM
NS(=O)(=O)c1ccc(N2N=C(c3ccccc3)CC2c2ccc(F)cc2)cc1 (stereo not drawn) 31.6 µM
CCc1ccc(C2=NN(c3ccc(S(N)(=O)=O)cc3)C(c3ccc(F)cc3)C2)cc1 (stereo not drawn) 31.6 µM
